“And” between values parts separate entries of the source, which are not always exact repeats. Identical values can stand only once. The source holds several records for some structures; these can differ, active in one and inactive in another. The source made the active and inactive calls.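 Rule for the calls, unless noted: active = inhibition at or above 50% relative to wild type and mutant plate controls; inactive = inhibition below 50%.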
What was measured:
[1] = inhibitors of TNFa-induced NFkB p65 translocation, primary screen, imaging, HUVEC, MLSMR starter and 10KST1 sets (AID 438;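 active = inhibition above 20% together with a positive visual image hit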;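 note: compound added about 3h40 before a 20 min TNFalpha stimulation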;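 for inhibition: signal is the nuclear over cytoplasmic p65 intensity ratio per well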); conditions: HUVEC TNFa-induced p65 nuclear translocation; cell count: measured here: nuclei count (cytotoxicity indicator), at 2.08 µM unless noted; inhibition: at 2 µM, stronger effect = higher value unless noted
[2] = inhibitors of mutant huntingtin aggregation, primary screen, imaging, exon1htt(103Q)mCFP cells, high-content imaging (AID 483;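 active = visual image review flags a hit and inhibition of aggregation exceeds 20%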;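 note: compound exposure lasted 3 days before fixation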;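 for nuclei count: percent of the per-plate median nuclei count of sample wells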); conditions: exon1htt(103Q)mCFP cell line, aggregate imaging, at 2 µM; inhibition of aggregation: stronger effect = higher value; nuclei count: measured here: cell count, toxicity
[3] = inhibitors of E-selectin induction by TNFa, primary screen, imaging, HUVEC, immunofluorescence, MLSMR starter and 10KST1 sets (AID 487;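 active = visually confirmed hit in the image check and inhibition above 20%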;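 for inhibition: signal is fraction of cell area covered by stained E-selectin grains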;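 for nuclei count: 100% = median nuclei count of all wells on the same plate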); conditions: HUVEC TNFalpha-induced E-selectin immunofluorescence imaging, at 2 µM; inhibition: stronger effect = higher value; nuclei count: measured here: cell number, toxicity
[4] = DUSP6 inhibitors restoring Erk phosphorylation by chemical complementation, primary imaging in DUSP6-transfected HeLa (AID 609;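 active = compounds giving at least 50% inhibition in the cell-based MKP-3 phosphatase rescue imaging test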;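 for inhibition: phospho-Erk level distribution per well compared with pooled transfected vehicle control wells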); conditions: HeLa MKP-3 transfected, phospho-Erk imaging KS statistic, at 10 µM
[5] = target: Dual specificity protein phosphatase 6 (Homo sapiens) (UniProt Q16828); assay: as above; conditions: HeLa MKP-3 transfected, phospho-Erk imaging KS statistic, at 10 µM, stronger effect = higher value
[6] = target: Voltage-gated potassium channel subunit beta-2 (Rattus norvegicus) (UniProt P62483); assay: KvBeta enzyme negative modulators, primary screen, biochemical, NADPH fluorescence (AID 622;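 active = fluorescence slope higher than the sample average by over 3 SD, cut at about -0.22 in these data, passing the limit was not always enough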;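 note: slope of raw intensity against log time taken from 70 to 1610 s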); conditions: recombinant KvBeta, 4-cyanobenzaldehyde reduction, at 10 µM, stronger effect = higher value
[7] = target: Voltage-gated potassium channel subunit beta-2 (Rattus norvegicus) (UniProt P62483); assay: KvBeta positive modulators, primary screen, biochemical, NADPH fluorescence (AID 623;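 active = NADPH fluorescence slope more negative than the mean of all samples by about 3 SD, 99.7% confidence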;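 note: fluorescence intensity change per second fitted from 20 to 320 s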); conditions: Recombinant KvBeta, NADPH fluorescence decrease slope, 10 min; at 10 µM; stronger effect = lower value
[8] = target: Alpha-2C adrenergic receptor (Homo sapiens) (UniProt P18825); assay: modulators of alpha2C/GIRK thallium flux, primary screen, cell-based, HEK293 alpha2C/GIRK1/2 (AID 624;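 active = fluorescence slope after compound addition differing from the mean of all screened samples at 99.7% confidence, in either direction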;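 note: slope of fluorescence ratio to pre-addition baseline per second over 15 to 24 s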); conditions: thallium flux BTC fluorescence, at 10 µM, actives lie on both sides
[9] = inhibitors of larval lipid processing in zebrafish, primary screen, whole organism, PED6 fluorescence, gall bladder and intestine (AID 686;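 active = a full or partial loss of lipid-probe fluorescence in the fish gall bladder, intestine or both, judged by eye; inactive = no fluorescence loss, or compound toxic to the fish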;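 note: larvae 5 to 7 days old with five fish per well; signal comes from phospholipase A2 cleavage of quenched PED6 carried via bile; overnight exposure to compound and PED6 before scoring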); conditions: Zebrafish larvae PED6 lipid processing, fluorescence scoring
[10] = inhibitors of Chlamydomonas gravitaxis, primary screen, whole organism, Chlamydomonas reinhardtii, WT vs cilia-less mutant, absorbance, 96-well (AID 463189); conditions: OD600 absorbance, 2 days, at 10 µM, stronger effect = higher value;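 note: 0% = wild type cc124 cells in DMSO and 100% = ciliumless bld1 mutant cells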
[11] = inhibitors of Sendai virus-induced IRF3 signaling, primary screen, TLR/RLR signaling modifier project, cell-based, Sendai virus stimulus, luciferase, 10K MLSCN set (AID 602276;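 active = inhibition at or above 50% at 10 µM; inactive = inhibition below 50%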;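 note: firefly luciferase from ISG56 promoter only with Renilla not read in this screen; 0% = Sendai virus plus DMSO and 100% = medium plus DMSO without virus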); conditions: HEK293 RL24 IRF3 luciferase reporter, at 10 µM, stronger effect = higher value
[12] = inhibitors of poly I:C-induced TLR3 signaling, primary screen, cell-based, poly I:C stimulus, luciferase, 10K MLSCN set (AID 602277;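 active = inhibition of the reporter signal at or above 50%; inactive = inhibition below 50%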); conditions: HEK293-TLR3 RL24 IRF3 luciferase reporter, at 10 µM, stronger effect = higher value
[13] = target: Muscarinic acetylcholine receptor M4 (Homo sapiens) (UniProt P08173); assay: compounds altering M4/GIRK thallium flux, either direction, primary screen, M4 allosteric agonist project, cell-based, HEK293 M4/GIRK, BTC-AM (AID 625;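 active = fluorescence slope after compound addition differing from the mean of all tested samples at 99.7% confidence, mostly higher but some lower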;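 note: thallium influx through GIRK channels coupled to M4 in HEK293 cells with BTC-AM dye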); conditions: at 10 µM, actives lie on both sides
[14] = measured here: cell density z-score
[15] = measured here: nuclear c-Myc green intensity z-score
[16] = measured here: nuclear pErk red intensity z-score, stronger effect = higher value

Sequence of Dual specificity protein phosphatase 6 (Homo sapiens) (Q16828 whole entry, looked up): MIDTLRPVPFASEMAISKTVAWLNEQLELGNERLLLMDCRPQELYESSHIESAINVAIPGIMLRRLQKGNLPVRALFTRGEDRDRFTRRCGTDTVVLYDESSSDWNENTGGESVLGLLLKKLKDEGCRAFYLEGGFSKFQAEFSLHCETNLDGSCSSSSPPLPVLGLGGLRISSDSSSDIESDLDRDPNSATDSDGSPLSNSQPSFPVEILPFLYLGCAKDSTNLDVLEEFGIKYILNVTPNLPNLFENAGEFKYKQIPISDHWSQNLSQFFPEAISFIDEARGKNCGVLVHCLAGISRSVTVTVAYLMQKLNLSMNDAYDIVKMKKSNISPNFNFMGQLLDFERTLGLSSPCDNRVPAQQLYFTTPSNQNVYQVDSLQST
Sequence of Alpha-2C adrenergic receptor (Homo sapiens) (P18825 whole entry, looked up): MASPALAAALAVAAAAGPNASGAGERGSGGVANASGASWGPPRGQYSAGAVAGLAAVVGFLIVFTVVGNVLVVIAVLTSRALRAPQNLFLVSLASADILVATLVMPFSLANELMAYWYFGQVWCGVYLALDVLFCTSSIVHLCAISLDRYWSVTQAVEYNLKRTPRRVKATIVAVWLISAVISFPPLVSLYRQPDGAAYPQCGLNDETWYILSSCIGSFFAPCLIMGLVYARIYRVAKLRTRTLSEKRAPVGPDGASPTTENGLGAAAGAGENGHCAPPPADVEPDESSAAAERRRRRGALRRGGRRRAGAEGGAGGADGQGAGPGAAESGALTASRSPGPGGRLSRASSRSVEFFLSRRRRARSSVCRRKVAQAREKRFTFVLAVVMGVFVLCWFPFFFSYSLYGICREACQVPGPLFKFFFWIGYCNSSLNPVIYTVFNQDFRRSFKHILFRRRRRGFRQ
Sequence of Voltage-gated potassium channel subunit beta-2 (Rattus norvegicus) (P62483 whole entry, looked up): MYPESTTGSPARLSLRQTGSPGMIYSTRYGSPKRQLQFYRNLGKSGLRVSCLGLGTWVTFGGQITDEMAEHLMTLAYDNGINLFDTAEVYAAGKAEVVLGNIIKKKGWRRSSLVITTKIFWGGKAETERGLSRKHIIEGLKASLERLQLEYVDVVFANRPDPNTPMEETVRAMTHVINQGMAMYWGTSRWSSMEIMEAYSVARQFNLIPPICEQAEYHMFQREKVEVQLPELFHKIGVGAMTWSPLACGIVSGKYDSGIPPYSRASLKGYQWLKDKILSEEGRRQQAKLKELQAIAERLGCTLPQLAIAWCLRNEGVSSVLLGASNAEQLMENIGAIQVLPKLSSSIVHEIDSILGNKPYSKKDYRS
Sequence of Muscarinic acetylcholine receptor M4 (Homo sapiens) (P08173 whole entry, looked up): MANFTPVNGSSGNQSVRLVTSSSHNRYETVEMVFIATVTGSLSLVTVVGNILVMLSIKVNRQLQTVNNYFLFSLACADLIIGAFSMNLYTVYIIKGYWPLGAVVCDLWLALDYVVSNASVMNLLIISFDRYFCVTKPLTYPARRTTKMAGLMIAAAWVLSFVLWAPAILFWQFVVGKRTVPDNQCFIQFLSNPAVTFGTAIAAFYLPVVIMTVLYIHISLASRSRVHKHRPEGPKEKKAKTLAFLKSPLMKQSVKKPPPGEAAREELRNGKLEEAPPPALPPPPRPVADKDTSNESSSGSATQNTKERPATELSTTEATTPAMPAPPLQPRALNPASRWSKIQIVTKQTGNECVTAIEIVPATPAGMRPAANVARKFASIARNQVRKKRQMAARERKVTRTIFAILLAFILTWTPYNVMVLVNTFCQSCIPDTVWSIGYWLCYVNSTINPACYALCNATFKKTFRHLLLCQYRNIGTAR

SMILES: O=C(CCCN1CCC2(CC1)C(=O)NCN2c1ccccc1)c1ccc(F)cc1
- cell count [1]: 564
- inhibition [1]: 2.1% (inactive)
- inhibition of aggregation [2]: -20.4% (inactive)
- nuclei count [2]: 100%
- inhibition [3]: 3.3% (inactive)
- nuclei count [3]: 103%
- z-score [4, 14]: -2.08
- z-score [4, 15]: 0.206
- z-score [4, 16]: 3.52
- inhibition [5]: 3.59% (inactive)
- fluorescence slope [6]: -0.51 (inactive)
- NADPH fluorescence slope [7]: -3.9e-05 (inactive)
- slope [8]: 0.00481 (inactive)
- outcome [9]: inactive
- inhibition [10]: 4.76% (inactive) and 18.8% (inactive)
- inhibition [11]: 29.9% (inactive)
- inhibition [12]: 29.3% (inactive)

SMILES: OCCOCC#CCN1CCOCC1
- cell count [1]: 582
- inhibition [1]: 8.1% (inactive)
- inhibition of aggregation [2]: -15.3% (inactive)
- nuclei count [2]: 100%
- inhibition [3]: -167% (inactive)
- nuclei count [3]: 137%
- z-score [4, 14]: -0.584
- z-score [4, 15]: 1.05
- z-score [4, 16]: 0.188
- inhibition [5]: 17.8% (inactive)
- fluorescence slope [6]: -0.497 (inactive)
- NADPH fluorescence slope [7]: -5.8e-05 (inactive)
- fluorescence slope [13]: 0.006 (inactive)
- outcome [9]: inactive
- inhibition [10]: -6.14% (inactive)
- inhibition [11]: 19.2% (inactive)
- inhibition [12]: 20.5% (inactive)

SMILES: O=C(Nc1ccncc1)c1c(O)c2ccccc2n(Cc2ccccc2)c1=O
- cell count [1]: 544
- inhibition [1]: -4.5% [at 2 µM, stronger effect = higher value, 0% TNFa-plus-vehicle, 100% no-TNFa wells] (inactive)
- inhibition [3]: -23.1% (inactive)
- nuclei count [3]: 145%
- z-score ([4]; measured here: cell density z-score, cells stimulated with TPA for 15 min): -0.126
- z-score ([4]; measured here: nuclear c-Myc green intensity z-score, cells stimulated with TPA for 15 min): -1.62
- z-score ([4]; measured here: nuclear pErk red intensity z-score, stronger effect = higher value, cells stimulated with TPA for 15 min): -0.473
- inhibition [5]: 10.5% [cells stimulated with TPA for 15 min] (inactive)
- fluorescence slope [6]: -0.32 (inactive)
- NADPH fluorescence slope [7]: 2.5e-05 (inactive)
- slope [8]: 0.00467 (inactive)
- outcome [9]: inactive [screened at 20 µM (by protocol)]
- inhibition [10]: 30.8% (inactive)

SMILES: C[N+]1(C)CCN(c2ccccc2)CC1
- cell count [1]: 637
- inhibition [1]: -3.4% (inactive)
- inhibition of aggregation [2]: -27% (inactive)
- nuclei count [2]: 102%
- inhibition [3]: -66.8% (inactive)
- nuclei count [3]: 118%
- z-score [4, 14]: 1.65
- z-score [4, 15]: -1.1
- z-score [4, 16]: -0.542
- inhibition [5]: 19% (inactive)
- fluorescence slope [6]: -0.439 (inactive)
- NADPH fluorescence slope [7]: -4.1e-05 (inactive)
- slope [8]: 0.00481 (inactive)
- outcome [9]: inactive
- inhibition [10]: 7.37% (inactive) and 14.5% (inactive)
- inhibition [11]: 0.511% (inactive)
- inhibition [12]: 51.8% (active)

SMILES: CN(C)[C@@H]1C(=O)C(C(N)=O)=C(O)[C@@]2(O)C(=O)C3=C(O)c4c(O)cccc4[C@@](C)(O)[C@H]3C[C@@H]12
- cell count [1]: 668
- inhibition [1]: 5.4% (inactive)
- inhibition of aggregation [2]: 72.1% (active)
- nuclei count [2]: 99.1%
- inhibition [3]: -85.3% (inactive)
- nuclei count [3]: 113%
- z-score [4, 14]: -0.618
- z-score [4, 15]: -0.0358
- z-score [4, 16]: -1.49
- inhibition [5]: 21.2% (inactive)
- fluorescence slope [6]: -0.433 (inactive)
- NADPH fluorescence slope [7]: -5.8e-05 (inactive)
- slope [8]: 0.00553 (inactive)
- outcome [9]: inactive
- inhibition [10]: 22.3% (inactive)
- inhibition [11]: 10.4% (inactive)
- inhibition [12]: 33.9% (inactive)

SMILES: CN1C[C@H](CNC(=O)OCc2ccccc2)C[C@@H]2c3cccc4c3c(cn4C)C[C@H]21
- cell count [1]: 603
- inhibition [1]: 2.7% (inactive)
- inhibition of aggregation [2]: -59.5% (inactive)
- nuclei count [2]: 111%
- inhibition [3]: -32.3% (inactive)
- nuclei count [3]: 110%
- z-score [4, 14]: -0.59
- z-score [4, 15]: -0.701
- z-score [4, 16]: 1.38
- inhibition [5]: 1.38% (inactive)
- fluorescence slope [6]: -0.508 (inactive)
- NADPH fluorescence slope [7]: -3.6e-06 (inactive)
- slope [8]: 0.0041 (inactive)
- outcome [9]: inactive
- inhibition [10]: 0.679% (inactive) and 168% (active)
- inhibition [11]: 1.55% (inactive)
- inhibition [12]: 23.4% (inactive)

SMILES: COC1=CC(=O)OC(/C=C/c2ccccc2)C1 (stereo unspecified)
- cell count [1]: 562
- inhibition [1]: 0.9% (inactive)
- inhibition of aggregation [2]: 17.4% (inactive)
- nuclei count [2]: 92%
- inhibition [3]: 1.6% (inactive)
- nuclei count [3]: 112%
- z-score [4, 14]: 1.47
- z-score [4, 15]: -1.75
- z-score [4, 16]: -1.36
- inhibition [5]: 25.7% (inactive)
- fluorescence slope [6]: -0.448 (inactive)
- NADPH fluorescence slope [7]: -5.6e-05 (inactive)
- slope [8]: 0.00584 (inactive)
- outcome [9]: inactive
- inhibition [10]: -16.3% (inactive)
- inhibition [11]: 0.4% (inactive)
- inhibition [12]: -0.629% (inactive)

SMILES: CC(C)C(=O)N1CCN(CCN=Cc2c(O)n(C)c(=O)n(C)c2=O)CC1
- cell count [1]: 517
- inhibition [1]: -3.1% (inactive)
- inhibition of aggregation [2]: -28.7% (inactive)
- nuclei count [2]: 138%
- inhibition [3]: -78.2% (inactive)
- nuclei count [3]: 112%
- z-score [4, 14]: 0.289
- z-score [4, 15]: -1.08
- z-score [4, 16]: 0.644
- inhibition [5]: 1.9e-07% (inactive)
- fluorescence slope [6]: -0.5 (inactive)
- NADPH fluorescence slope [7]: -3.4e-05 (inactive)
- slope [8]: 0.00563 (inactive)
- outcome [9]: inactive
- inhibition [10]: 33.6% (inactive)
- inhibition [11]: -6.82% (inactive)
- inhibition [12]: -2.86% (inactive)

SMILES: CC(=O)[C@@]1(O)CC[C@H]2[C@@H]3CC=C4C[C@@H](O)CC[C@]4(C)[C@H]3CC[C@@]21C
- cell count [1]: 618
- inhibition [1]: -10.4% (inactive)
- inhibition of aggregation [2]: 4% (inactive)
- nuclei count [2]: 99.3%
- inhibition [3]: -57.3% (inactive)
- nuclei count [3]: 129%
- z-score [4, 14]: -0.0512
- z-score [4, 15]: -0.687
- z-score [4, 16]: -0.36
- inhibition [5]: 7.39% (inactive)
- fluorescence slope [6]: -0.451 (inactive)
- NADPH fluorescence slope [7]: -5.3e-05 (inactive)
- slope [8]: 0.00537 (inactive)
- outcome [9]: inactive
- inhibition [10]: -4.89% (inactive)
- inhibition [11]: 9% (inactive)
- inhibition [12]: 26.8% (inactive)

SMILES: O=c1[nH]c(=O)n(CCc2ccccc2)c(O)c1C=NCCN1CCNCC1
- cell count [1]: 554
- inhibition [1]: -4% (inactive)
- inhibition of aggregation [2]: -1.9% (inactive)
- nuclei count [2]: 109%
- inhibition [3]: -30.7% (inactive)
- nuclei count [3]: 123%
- z-score [4, 14]: -0.452
- z-score [4, 15]: -0.273
- z-score [4, 16]: -0.327
- inhibition [5]: -3.5% (inactive)
- fluorescence slope [6]: -0.348 (inactive)
- NADPH fluorescence slope [7]: 2e-05 (inactive)
- slope [8]: 0.0061 (inactive)
- outcome [9]: inactive
- inhibition [10]: -4.22% (inactive)
- inhibition [11]: 18.3% (inactive)
- inhibition [12]: 21.6% (inactive)

From PubChem BioAssay
